The results in this text go back to PubChem BioAssay (NCI).

The nature of test [1]: NCI Yeast Anticancer Drug Screen. Data for the rad50 strain (AID 155).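 Note: 0% = growth of vehicle-only cultures of the same strain.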 To be noted: S. cerevisiae rad50 strain growth inhibition, stronger effect = higher value. The gist of the method: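 Relative growth inhibition (compound vs vehicle) was measured in yeast with a defined repair-gene alteration.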
Test [2] can be described thus: NCI Yeast Anticancer Drug Screen. Data for the mec2-1 strain (AID 157). To be noted: S. cerevisiae mec2-1 strain, stronger effect = higher value. Summed up:
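Cells of the genetically defined mec2-1 yeast strain are incubated with test compound. Inhibition of growth is calculated against vehicle-treated controls.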

A short description of test [3]: NCI Yeast Anticancer Drug Screen. Data for the sgs1 mgt1 strain (AID 161).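 Note: 0% = growth of cultures given vehicle only.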 To be noted: S. cerevisiae sgs1 mgt1 strain, stronger effect = higher value. The gist of the method:
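Test agents were incubated with a DNA-repair-mutant yeast strain. Growth was then read and compared against vehicle-treated controls.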

Test [4] is described as follows: NCI Yeast Anticancer Drug Screen. Data for the cln2 rad14 strain (AID 165).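 Note: 0% = growth equal to vehicle treated cultures.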 The following applies: S. cerevisiae cln2 rad14 strain, stronger effect = higher value. Summed up: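 The screen exposed genetically defined yeast (cln2 rad14) to test compounds and scored growth inhibition relative to vehicle-treated controls.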
Test [5] in a line: NCI Yeast Anticancer Drug Screen. Data for the bub3 strain (AID 167). To be noted: S. cerevisiae bub3 mutant strain, stronger effect = higher value. Summed up: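 Screening used yeast with an engineered genetic alteration affecting cell cycle control. Compound-exposed cultures were compared with vehicle cultures, and reduced growth was taken as inhibition.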
The nature of test [6]: NCI Yeast Anticancer Drug Screen. Data for the mlh1 rad18 strain (AID 175). To be noted: S. cerevisiae mlh1 rad18 strain growth inhibition, stronger effect = higher value. The gist of the method: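 Compound-treated yeast growth, normalised to vehicle controls. Strain bears defined DNA repair mutations.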
[7] abbreviates: at 5.0 µM (retest, dose inferred, filed as 0.5).
The mark [8] stands for this setting: at 50.0 µM (retest, dose inferred, filed as 5.0).

This is part of a sample that, as a whole, favours compounds with a hit. Of some 79,000 tested, about 15% had one in any assay. Unmarked numbers belong to inactive results. Activity calls are given as the source filed them. Cut-off read from the data, not from the text of the source: active = growth inhibition above about 70%; inactive = the rest.

As to `N#CC(CC(Br)CBr)(c1ccccc1)c1ccccc1` (stereo not given), the growth inhibition was 8% in test [1] (setting [7]); 11% in test [1] (setting [8]); 45.9% in test [1] (at 50.0 µM); 8% in test [2] (setting [7]); 24% in test [2] (setting [8]); 40.1% in test [2] (at 50.0 µM). The growth inhibition in test [3] (setting [7]) was 11%; in test [3] (setting [8]), 29%; in test [3] (at 50.0 µM), 56%; in test [4] (setting [7]), 10%; in test [4] (setting [8]), -2%; in test [4] (at 50.0 µM), 36.2%. Further, the growth inhibition is 9% in test [5] (setting [7]); 11% in test [5] (setting [8]); 33.3% in test [5] (at 50.0 µM); 16% in test [6] (setting [7]); 51% in test [6] (setting [8]); 75.5% (active) in test [6] (at 50.0 µM).
Regarding `COC(=O)N/N=C(\c1ccc(O)cc1)C(C)C1(O)C(=O)Nc2ccccc21` (stereo not given), the growth inhibition in test [1] (setting [7]) is -16%; in test [1] (setting [8]), 35%; in test [1] (at 50.0 µM), -19.5%; in test [2] (setting [7]), 6%; in test [2] (setting [8]) it was 20%; in test [2] (at 50.0 µM) it was 7.45%. For the same molecule, the growth inhibition is 7% in test [3] (setting [7]); 26% in test [3] (setting [8]); 16.9% in test [3] (at 50.0 µM); -2% in test [4] (setting [7]); 23% in test [4] (setting [8]); -30.2% in test [4] (at 50.0 µM). For the same molecule, the growth inhibition in test [5] (setting [7]) was 1%; in test [5] (setting [8]) it was 34%; in test [5] (at 50.0 µM), -0.8%; in test [6] (setting [7]), -3%; in test [6] (setting [8]) it was 28%; in test [6] (at 50.0 µM), 14.2%.
For `c1cc2c(cc1CCCCCCCCCCc1ccc3c(c1)CCC3)CCC2`, the growth inhibition in test [1] (setting [7]) is -4%; in test [1] (setting [8]), -5%; in test [1] (at 50.0 µM) it was 2.75%; in test [2] (setting [7]), -13%; in test [2] (setting [8]), -8%; in test [2] (at 50.0 µM) it was 3.85%. The growth inhibition is 9% in test [3] (setting [7]); 2% in test [3] (setting [8]); 3.3% in test [3] (at 50.0 µM); -4% in test [4] (setting [7]); 0% in test [4] (setting [8]); 79.8% (active) in test [4] (at 50.0 µM). In addition, the growth inhibition in test [5] (setting [7]) is -6%; in test [5] (setting [8]) it was -2%; in test [5] (at 50.0 µM) it was 2.95%; in test [6] (setting [7]), -2%; in test [6] (setting [8]) it was -38%; in test [6] (at 50.0 µM), 10.6%.
`COc1ccc2c(c1)CCn1c(C)c(COC(=O)NC(C)C)c(COC(=O)NC(C)C)c1-2`: the growth inhibition in test [1] (setting [7]) was 17%; in test [1] (setting [8]), 98% (active); in test [1] (at 50.0 µM), 88.7% (active); in test [2] (setting [7]), 0%; in test [2] (setting [8]), 98% (active); in test [2] (at 50.0 µM) it was 92.3% (active). Moreover, the growth inhibition was 33% in test [3] (setting [7]); 98% (active) in test [3] (setting [8]); 89.2% (active) in test [3] (at 50.0 µM); 10% in test [4] (setting [7]); 97% (active) in test [4] (setting [8]); 90.3% (active) in test [4] (at 50.0 µM). The growth inhibition was 15% in test [5] (setting [7]); 98% (active) in test [5] (setting [8]); 88.7% (active) in test [5] (at 50.0 µM); 17% in test [6] (setting [7]); 98% (active) in test [6] (setting [8]); 87.7% (active) in test [6] (at 50.0 µM).
`CNC(=O)OC1/C(C)=C\C(C)C(O)C(OC)CC(C)CC2=C(OC)C(=O)C=C(C2=O)N(C)C(=O)/C(C)=C/C=C\C1OC` (stereo not given): the growth inhibition in test [1] (setting [7]) was -24%; in test [1] (setting [8]), 25%; in test [1] (at 50.0 µM), 65%; in test [2] (setting [7]) it was -28%; in test [2] (setting [8]), 70% (active); in test [2] (at 50.0 µM), 83.8% (active). In addition, the growth inhibition in test [3] (setting [7]) is -22%; in test [3] (setting [8]) it was 39%; in test [3] (at 50.0 µM), 65.8%; in test [4] (setting [7]), 8%; in test [4] (setting [8]), 68%; in test [4] (at 50.0 µM) it was 50%. The growth inhibition in test [5] (setting [7]) was 9%; in test [5] (setting [8]) it was 80% (active); in test [5] (at 50.0 µM), 73.6% (active); in test [6] (setting [7]) it was -3%; in test [6] (setting [8]), 68%; in test [6] (at 50.0 µM), 51%.
`O=C1OC(c2ccc(O)cc2)=C(c2ccccc2)C1c1ccccc1` (stereo not given): the growth inhibition in test [1] (setting [7]) is 9%; in test [1] (setting [8]), 36%; in test [1] (at 50.0 µM), 99.4% (active); in test [2] (setting [7]) it was -7%; in test [2] (setting [8]), 29%; in test [2] (at 50.0 µM), 99.5% (active). Also, the growth inhibition is -10% in test [3] (setting [7]); 47% in test [3] (setting [8]); 99.5% (active) in test [3] (at 50.0 µM); 4% in test [4] (setting [7]); 26% in test [4] (setting [8]); 99.5% (active) in test [4] (at 50.0 µM). Moreover, the growth inhibition in test [5] (setting [7]) was 2%; in test [5] (setting [8]), 29%; in test [5] (at 50.0 µM), 99.4% (active); in test [6] (setting [7]) it was 10%; in test [6] (setting [8]) it was 67%; in test [6] (at 50.0 µM), 99.5% (active).
Turning to `CC(=O)Nc1ccc(O)c(=O)cc1`, the growth inhibition in test [1] (setting [7]) was 18%; in test [1] (setting [8]), 96% (active); in test [1] (at 50.0 µM) it was 90.6% (active); in test [2] (setting [7]), 42%; in test [2] (setting [8]), 97% (active); in test [2] (at 50.0 µM), 87.5% (active). The growth inhibition in test [3] (setting [7]) was 27%; in test [3] (setting [8]) it was 96% (active); in test [3] (at 50.0 µM) it was 96.1% (active); in test [4] (setting [7]), 16%; in test [4] (setting [8]), 93% (active); in test [4] (at 50.0 µM) it was 20.9%. Further, the growth inhibition in test [5] (setting [7]) is 23%; in test [5] (setting [8]), 93% (active); in test [5] (at 50.0 µM), 53.9%; in test [6] (setting [7]), 19%; in test [6] (setting [8]), 97% (active); in test [6] (at 50.0 µM) it was 97.2% (active).
On to `COc1ccc(CSC(=S)Nc2ccc(Cl)cc2Cl)cc1`, for which the growth inhibition in test [1] (setting [7]) is 6%; in test [1] (setting [8]), 98% (active); in test [1] (at 50.0 µM), 99.2% (active); in test [2] (setting [7]) it was 5%; in test [2] (setting [8]) it was 99% (active); in test [2] (at 50.0 µM), 99.3% (active). Further, the growth inhibition in test [3] (setting [7]) is 8%; in test [3] (setting [8]), 99% (active); in test [3] (at 50.0 µM), 99.3% (active); in test [4] (setting [7]), -24%; in test [4] (setting [8]) it was 96% (active); in test [4] (at 50.0 µM), 98.7% (active). Besides, the growth inhibition was -6% in test [5] (setting [7]); 97% (active) in test [5] (setting [8]); 99% (active) in test [5] (at 50.0 µM); 3% in test [6] (setting [7]); 98% (active) in test [6] (setting [8]); 98.8% (active) in test [6] (at 50.0 µM).
For `Clc1ccc(CN2COc3c(ccc4cccnc34)C2)cc1`, the growth inhibition was 1% in test [1] (setting [7]); 36% in test [1] (setting [8]); 97.1% (active) in test [1] (at 50.0 µM); -2% in test [2] (setting [7]); 65% in test [2] (setting [8]); 64.5% in test [2] (at 50.0 µM). In addition, the growth inhibition in test [3] (setting [7]) was -1%; in test [3] (setting [8]), 97% (active); in test [3] (at 50.0 µM), 99.4% (active); in test [4] (setting [7]) it was 1%; in test [4] (setting [8]), 97% (active); in test [4] (at 50.0 µM), 77.5% (active). Moreover, the growth inhibition in test [5] (setting [7]) is -4%; in test [5] (setting [8]) it was 85% (active); in test [5] (at 50.0 µM), 77.5% (active); in test [6] (setting [7]) it was 2%; in test [6] (setting [8]) it was 95% (active); in test [6] (at 50.0 µM) it was 93% (active).
As for `O=C(O)COc1cc(Br)cc(Br)c1-c1ccccc1`, the growth inhibition in test [1] (setting [7]) was 2%; in test [1] (setting [8]) it was 36%; in test [1] (at 50.0 µM), 65.2%; in test [2] (setting [7]) it was 14%; in test [2] (setting [8]) it was 70% (active); in test [2] (at 50.0 µM), 59.5%. Also, the growth inhibition in test [3] (setting [7]) was -10%; in test [3] (setting [8]), 39%; in test [3] (at 50.0 µM) it was 71.2% (active); in test [4] (setting [7]), 2%; in test [4] (setting [8]) it was 56%; in test [4] (at 50.0 µM), 65%. The growth inhibition in test [5] (setting [7]) is -3%; in test [5] (setting [8]), 46%; in test [5] (at 50.0 µM), 29.8%; in test [6] (setting [7]), 22%; in test [6] (setting [8]), 78% (active); in test [6] (at 50.0 µM), 67.7%.
